Among the data in PubChem BioAssay (Tox21) are Potency values, retold here.

Inconclusive results are not listed. Entries that show only a call come without a potency. The source made the active and inactive calls. The call rests on the fitted dose curve; in most records, active means well fitted cell-killing curve with a large enough effect in the repeat runs; inconclusive means weak or mixed curves, or effect the other way; inactive means flat fitted curve, though single readings scatter.
Potency means the concentration at half of the fitted maximal effect.

This experiment can be described thus: qHTS RealTime-Glo MT Cell Viability Assay in HEK293 cells - 24 hour (AID 1224886). Further: nearly all actives have a fitted effect of over 50% in size. The following applies: RealTime-Glo luminescence; series mostly up to 76.8 µM. The text has this: National Center for Advancing Translational Sciences [NCATS]
NIH Chemical Genomics Center [NCGC]
U.S. Environmental Protection Agency [EPA]
National Institutes of Environmental Health Sciences [NIEHS]
National Toxicology Program [NTP]
U.S. Food and Drug Administration [FDA]
Measure of cell viability is critical in the cell-base assay. Analysis of cell viability is necessary for the characterization of cell responses to cytotoxic drugs and environmental stress. A RealTime-Glo MT Cell Viability Assay to monitor cell viability in real time of continues cell culture during 40 hours of compound treatment was used to screen Tox21 10K library compounds in Hek293 cells. The RealTime-Glo MT Cell Viability Assay is a nonlytic, homogeneous, bioluminescent method to measure cell viability in real time using a simple, plate-based method. The assay involves adding NanoLuc luciferase and a cell-permeant prosubstrate to cells in culture. Viable cells reduce the proprietary prosubstrate to generate a substrate for NanoLuc luciferase. This substrate diffuses from cells into the surrounding culture medium, where it is rapidly used by the NanoLuc Enzyme to produce a luminescent signal. The signal correlates with the number of viable cells, making the assay well suited for cytotoxicity studies.
Tox21 Assay Protocol Summary:
The mixture of Hek293 cell suspension and reagents were dispensed at 600cells/6 ul/well in 1536-well tissue culture treated black solid bottom plates using a Multidrop dispenser. After the assay plates were incubated at a 37 C/5% CO2 incubator for 5 hours, 23 nL of compounds dissolved in DMSO, positive and negative controls was transferred to the assay plate by a pintool work station. The plates were incubated at 37 C for 40 hours. The luminescence intensity were measured at 0h, 8h, 16h, 24h, 32h and 40h time points using ViewLux plate reader during compound treatment.
Consider `Cc1cccc(OCCOc2cccc(C)c2)c1`, for which the Potency result was “inactive”.

Take `O=C(Cl)c1ccc([N+](=O)[O-])cc1`: the Potency entry is “inactive”.

With `CCCCCCc1ccc(N)cc1`, the Potency result was “inactive”.

In the case of `Cc1cc(CC(=O)O)c(C)n1-c1ccc(Cl)cc1`, the Potency entry was “inactive”.

With `Oc1ccc(Cc2ccccc2)cc1`, the Potency is 36 µM (active).

Turning to `O=C(O)Cc1cc(I)c(Oc2ccc(O)c(I)c2)c(I)c1`, the Potency entry is “inactive”.

Turning to `Cc1ccc2c(ccc3ccccc32)c1`, the Potency result is “inactive”.

Take `CC(C)CC=O`: the Potency result is “inactive”.

As for `C1CCC2OC2C1` (stereo not given), the Potency result is “inactive”.

Turning to `Cn1c(=O)c2c(ncn2CC(O)CO)n(C)c1=O` (stereo not given), the Potency result is “inactive”.

For `COc1ccccc1OC(=O)Oc1ccccc1OC`, the Potency result was “inactive”.

Take `COC(=O)CSc1cc(N=c2sc(=O)n3n2CCCC3)c(F)cc1Cl`: the Potency entry was “inactive”.

With `CC(C)=CCCC(C)CC=O` (stereo not given), the Potency entry is “inactive”.

`Cc1ccccn1`: the Potency entry is “inactive”.

In the case of `COc1ccc2[nH]c(S(=O)Cc3ncc(C)c(OC)c3C)nc2n1` (stereo not given), the Potency entry is “inactive”.

Take `Cc1c(Cn2ccnc2)c2ccccc2n1CCC(=O)O`: the Potency entry is “inactive”.

Turning to `CCCCCCCCCCCCCCCBr`, the Potency entry was “inactive”.

As to `CCCCCCCCC(CO)CCCCCC` (stereo not given), the Potency entry is “inactive”.

Regarding `CC(=O)NCCCS(=O)(=O)O`, the Potency result was “inactive”.

For `O=C(O)Cn1c(C(=O)Nc2nc(-c3ccccc3Cl)cs2)cc2ccccc21`, the Potency entry is “inactive”.

For the molecule `C=C(C)C(=O)OCCN(C)C`, the Potency result is “inactive”.

In the case of `CCCCCC/C=C/C=O`, the Potency entry is “inactive”.

Turning to `CC[C@]12CCCN3CCc4c(n(c5ccccc45)C(=O)C1)[C@@H]32`, the Potency is 4.77 µM (active).

As for `CC(C)(C)c1cc(O)c(C(C)(C)C)cc1O`, the Potency was 21.9 µM (active).

For `C=C(C)C(=O)OCCOc1ccccc1`, the Potency entry is “inactive”.

In the case of `CC(=O)/C(C)=C/C1C(C)=CCCC1(C)C` (stereo not given), the Potency entry is “inactive”.

Turning to `CC(=O)SCc1ccco1`, the Potency entry is “inactive”.

`CN(C)CC/C=C1\c2ccccc2COc2ccccc21`: the Potency result was “inactive”.

On to `O=C(c1ccc(O)cc1)c1ccc(O)cc1`, for which the Potency result was “inactive”.

Turning to `CC[C@H](C)[C@@H](C(=O)O)n1sc2ccccc2c1=O`, the Potency entry is “inactive”.

In the case of `CCCCCc1ccc(N)cc1`, the Potency result was “inactive”.

For the molecule `CN1CCC[C@@H]1c1cccnc1`, the Potency entry was “inactive”.

Consider `CCCCOC(=O)c1ccccc1C(=O)OCC(CC)CCCC` (stereo not given), for which the Potency result was “inactive”.

Turning to `O=C(O)c1cccc(N(Cc2cccnc2)c2ccc(OC(F)F)c(OC(F)F)c2)c1`, the Potency result was “inactive”.

For `CC(C)CCCC(C)CCO` (stereo not given), the Potency entry was “inactive”.

With `Cn1sccc1=O`, the Potency result was “inactive”.

For the molecule `CCCCCCCCCC(=O)OCC`, the Potency result is “inactive”.

With `N[C@H]1C(O)O[C@H](CO)[C@H](O)[C@@H]1O` (stereo not given in full), the Potency entry is “inactive”.

Regarding `NC(N)=N/N=C/c1c(Cl)cccc1Cl`, the Potency entry was “inactive”.

For `NCc1ccccc1`, the Potency result is “inactive”.
